{"source": "PubChem BioAssay AID504850", "about": "(National Center for Advancing Translational Sciences (NCATS), 2011)", "note": "About 1,200 (52%) of roughly 2,300 compounds were called active. About 34% were inconclusive and are not listed. The set was probably picked from earlier hits. The list shows a part of the results. Values without a mark were called inactive. Calls come from the whole dose curve; as a rule, active = well fitted inhibition curve with a large enough effect; inconclusive = small, poorly fitted or top-dose-only effect, or effect the other way; inactive = no such curve, though single readings can be large or run the other way. % is set by controls: 0 for no effect and ±100 for the full control effect; potency is the fitted concentration of half-maximal effect."}
{"test": "Confirmation screen for delayed death inhibitors of the malarial parasite plastid, 48 hour incubation; note: nearly all actives have a fitted effect of over 65% in size", "conditions": "P. falciparum-infected erythrocytes, luciferase growth; series mostly up to 28.7 µM; activity change, negative = inhibition: at the top concentration", "in_short": "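Single-generation (48 h, 37 C) exposure of integrated firefly luciferase-reporter P. falciparum in red cells, 0.1% parasitemia at 2% hematocrit, Albumax-supplemented RPMI. Falling luciferase signal marks parasite growth inhibition.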", "units": {"activity change, negative = inhibition": "%"}}
{"smiles": "Cc1sc(N/N=C/c2cccnc2)nc1-c1ccccc1", "Potency": "12.6 µM (active)"}
{"smiles": "O=C(N/N=C/c1ccccn1)c1cc([N+](=O)[O-])cc([N+](=O)[O-])c1", "Potency": "10 µM (active)"}
{"smiles": "CCC(C(=O)Nc1sc(C(N)=O)c(C)c1C(=O)OC)c1ccccc1", "note": "(configuration not stated)", "Potency": "12.6 µM (active)"}
{"smiles": "O=C(CSc1nnc(NC(=O)c2ccccc2[N+](=O)[O-])s1)NCC1CCCO1", "note": "(configuration not stated)", "activity change, negative = inhibition": 5.45}
{"smiles": "Cc1ccc(/C=N/NC(=O)CSc2nc3ccccc3c(=O)n2-c2ccccc2C)s1", "Potency": "11.2 µM (active)"}
{"smiles": "O=C(C1=C[C@@H](c2csc3ccccc23)C[C@@H](OCCCCO)O1)N1CCN(Cc2ccc3c(c2)OCO3)CC1", "Potency": "10 µM (active)"}
{"smiles": "O=C(Nc1ccccc1)N1CCC(O)(c2cccc(C(F)(F)F)c2)CC1", "Potency": "11.2 µM (active)"}
{"smiles": "Cc1cc(C(=O)OC(C)C(=O)Nc2nc(-c3ccccc3)cs2)c(C)o1", "note": "(configuration not stated)", "activity change, negative = inhibition": -23.8}
{"smiles": "O=S(=O)(CC(CN1CCCCC1)N1CCCCC1)c1ccccc1", "note": "(configuration not stated)", "Potency": "11.2 µM (active)"}
{"smiles": "CCOC(=O)CSc1nnc(CNc2nc(-c3ccccc3)cs2)n1C", "Potency": "8.91 µM (active)"}
{"smiles": "Cc1ccc(Nc2nc(NCc3ccco3)c3ccccc3n2)cc1", "Potency": "2 µM (active)"}
{"smiles": "O=C(c1ccco1)N1CCN(C(=O)C2CCCc3c2[nH]c2ccc(Cl)cc32)CC1", "note": "(configuration not stated)", "Potency": "14.1 µM (active)"}
{"smiles": "CCOC(=O)N1C/C(=C\\c2ccccc2)C(=O)/C(=C/c2ccccc2)C1", "Potency": "6.31 µM (active)"}
{"smiles": "CC(=O)NC(C)c1nc2ccccc2n1CC(=O)N1C(C)CCCC1C", "note": "(configuration not stated)", "activity change, negative = inhibition": -18.3}
{"smiles": "Cc1[nH]c(=O)c(C(=O)/C=C/c2ccccc2F)c2c1CCCC2", "Potency": "7.08 µM (active)"}
{"smiles": "CCc1ccc(NC2=CC(=O)C(=O)c3ccccc32)cc1", "Potency": "0.501 µM (active)"}
{"smiles": "COc1cc(/C=C/C(=O)c2ccc(NS(=O)(=O)c3ccc(C)cc3)cc2)ccc1OC(F)F", "Potency": "12.6 µM (active)"}
{"smiles": "COc1ccc(Nc2nnc(-c3ccccc3)c3ccccc23)cc1C(=O)N1CCCCC1", "Potency": "7.94 µM (active)"}
{"smiles": "CCCc1cc(NCCCN2CCOCC2)n2c(nc3ccccc32)c1C#N", "Potency": "8.91 µM (active)"}
{"smiles": "CCOc1ccc2nc(C)cc(Nc3cccc([N+](=O)[O-])c3)c2c1", "Potency": "2 µM (active)"}
{"smiles": "CC(C)CC1c2[nH]c3ccccc3c2CCN1CCCn1cccn1", "note": "(configuration not stated)", "Potency": "12.6 µM (active)"}
{"smiles": "C[C@H](NC(=O)c1nc[nH]c1C(=O)N[C@H](C)c1ccccc1)C(=O)OCc1ccccc1", "activity change, negative = inhibition": -22.9}
{"smiles": "CN(C)c1ccc(S(=O)(=O)N2CCCCC2)cc1NC(=O)C1=NN(c2ccccc2)C(=O)CC1", "Potency": "8.91 µM (active)"}
{"smiles": "CCS(=O)(=O)N1Cc2ccccc2CC1C(=O)Nc1cccc(OC)c1", "note": "(configuration not stated)", "activity change, negative = inhibition": -17.3}
{"smiles": "CCOc1ccc(-n2c(N)c(-c3nc4ccccc4n3C)c3nc4ccccc4nc32)cc1", "Potency": "3.98 µM (active)"}
{"smiles": "Cc1ccc(NC(=O)C(=Cc2ccc(C(=O)O)cc2)C(=O)Nc2ccc(C)cc2C)c(C)c1", "Potency": "10 µM (active)"}
{"smiles": "CCCC(=O)N1CCN(c2ccc(NC(=O)c3ccc([N+](=O)[O-])o3)cc2Cl)CC1", "Potency": "11.2 µM (active)"}
